Assay results taken from PubChem BioAssay AID1689 (NMMLSC, 2009).
Entries with a potency or affinity are not part of this list. Active and inactive are the calls of the source.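 Rule for the calls: active = curve fits scoring over 52 on a 0 to 100 blend rewarding potency under 10 µM and span over 20%; inactive = the rest.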

What follows are compounds tested against ATP-dependent translocase ABCB1 (Homo sapiens) (UniProt P08183) (assay: inhibition of P-gp mediated JC-1 efflux – Jurkat-DNR cells, flow cytometry, dose response (AID 1689)). Conditions: series mostly up to 66.6 µM.
ATP-dependent translocase ABCB1 (Homo sapiens), sequence (P08183 whole entry, looked up): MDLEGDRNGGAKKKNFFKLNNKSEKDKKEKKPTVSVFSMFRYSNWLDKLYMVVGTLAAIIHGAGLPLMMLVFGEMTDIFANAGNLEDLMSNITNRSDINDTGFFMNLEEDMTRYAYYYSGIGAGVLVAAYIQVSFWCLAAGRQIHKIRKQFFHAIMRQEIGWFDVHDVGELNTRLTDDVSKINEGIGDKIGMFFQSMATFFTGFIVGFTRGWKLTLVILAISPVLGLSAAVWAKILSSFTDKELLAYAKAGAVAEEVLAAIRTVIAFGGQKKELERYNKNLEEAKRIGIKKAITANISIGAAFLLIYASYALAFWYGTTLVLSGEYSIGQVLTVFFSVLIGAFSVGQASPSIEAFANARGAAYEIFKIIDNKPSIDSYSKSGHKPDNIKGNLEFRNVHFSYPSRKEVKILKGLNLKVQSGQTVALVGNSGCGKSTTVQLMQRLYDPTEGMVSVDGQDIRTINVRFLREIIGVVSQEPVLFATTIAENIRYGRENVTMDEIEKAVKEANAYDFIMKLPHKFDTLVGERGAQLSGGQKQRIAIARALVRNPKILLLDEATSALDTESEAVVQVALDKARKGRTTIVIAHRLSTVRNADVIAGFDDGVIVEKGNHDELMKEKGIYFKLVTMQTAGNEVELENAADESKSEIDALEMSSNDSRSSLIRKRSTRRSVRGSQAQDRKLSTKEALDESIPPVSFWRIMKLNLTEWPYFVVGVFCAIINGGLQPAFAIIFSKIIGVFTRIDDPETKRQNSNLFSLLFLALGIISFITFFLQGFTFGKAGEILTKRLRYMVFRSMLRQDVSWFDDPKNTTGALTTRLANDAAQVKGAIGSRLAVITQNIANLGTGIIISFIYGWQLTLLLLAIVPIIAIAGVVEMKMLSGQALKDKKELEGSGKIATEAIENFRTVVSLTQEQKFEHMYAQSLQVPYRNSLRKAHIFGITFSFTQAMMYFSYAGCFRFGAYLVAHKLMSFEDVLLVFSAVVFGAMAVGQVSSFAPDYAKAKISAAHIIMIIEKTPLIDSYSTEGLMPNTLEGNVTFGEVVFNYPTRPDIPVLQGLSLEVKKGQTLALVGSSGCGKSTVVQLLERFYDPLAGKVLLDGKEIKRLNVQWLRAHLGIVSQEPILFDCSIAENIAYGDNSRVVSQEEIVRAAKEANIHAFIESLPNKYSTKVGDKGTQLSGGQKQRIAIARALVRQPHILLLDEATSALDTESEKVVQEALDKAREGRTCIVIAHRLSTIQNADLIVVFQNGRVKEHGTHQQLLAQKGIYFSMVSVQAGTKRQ

Question: For `COc1cc(C(=O)Nc2ccc(S(=O)(=O)NC(C)C)cc2)cc(OC)c1OC`, which outcome is on record?
Answer: inactive

Question: How did the outcome turn out when `CCOc1ccccc1NC(=O)C(OC(=O)c1ccc(N(C)C)cc1)c1ccccc1` (stereo not given) was run?
Answer: inactive

Question: With `CC(C)C(NS(=O)(=O)c1ccccc1)C(=O)OCc1cc([N+](=O)[O-])cc2c1OCOC2` (stereo not given) as the compound, how does the outcome read?
Answer: inactive

Question: For `CCOC(=O)c1sc2cc([N+](=O)[O-])cc(SCC(C)C)c2c1N`, which inhibition is on record?
Answer: 56.3% [at 2.47 µM] (inactive)

Question: With `COc1cccc(-c2nc(N3CC(C)CC(C)C3)c3ccccc3n2)c1O` (stereo not given) as the compound, how does the outcome read?
Answer: inactive
